Source: PubChem BioAssay (NCI)
About 79,000 compounds went through this panel and 15% of them were active in at least one assay; those are over-represented in the sample as a whole. Values without a mark were called inactive. The source made the active and inactive calls. Rule as the data show it: active = growth inhibition above about 70%; inactive = the rest.

Legend:
[1] = NCI Yeast Anticancer Drug Screen. Data for the rad50 strain (AID 155);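 also: 0% = growth of vehicle-only cultures of the same strain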; details: S. cerevisiae rad50 strain growth inhibition, stronger effect = higher value
Outline: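 A DNA repair-deficient yeast mutant serves as the test organism; compound-induced growth inhibition is calculated against vehicle-treated cells.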

[2] = NCI Yeast Anticancer Drug Screen. Data for the mec2-1 strain (AID 157); details: S. cerevisiae mec2-1 strain, stronger effect = higher value
Outline: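 Readout is yeast growth inhibition, normalised to vehicle-treated controls, in the mec2-1 strain exposed to compound.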

[3] = NCI Yeast Anticancer Drug Screen. Data for the sgs1 mgt1 strain (AID 161);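 also: 0% = growth of cultures given vehicle only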; details: S. cerevisiae sgs1 mgt1 strain, stronger effect = higher value
Outline: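 Growth of a repair-deficient yeast mutant was monitored after compound treatment and expressed as inhibition relative to vehicle-treated cultures.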

[4] = NCI Yeast Anticancer Drug Screen. Data for the cln2 rad14 strain (AID 165);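 also: 0% = growth equal to vehicle treated cultures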; details: S. cerevisiae cln2 rad14 strain, stronger effect = higher value
Outline: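 Relative to vehicle controls, growth inhibition of compound-treated cln2 rad14 yeast was recorded.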

[5] = NCI Yeast Anticancer Drug Screen. Data for the bub3 strain (AID 167); details: S. cerevisiae bub3 mutant strain, stronger effect = higher value
Outline: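 Inhibition values come from growth of compound-treated mutant yeast normalised to vehicle-treated controls.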

[6] = NCI Yeast Anticancer Drug Screen. Data for the mlh1 rad18 strain (AID 175); details: S. cerevisiae mlh1 rad18 strain growth inhibition, stronger effect = higher value
Outline: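 Test agents were incubated with a yeast strain of defined genotype (DNA damage repair defect). Inhibition of growth was derived by comparison with vehicle-exposed cultures.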

[7] = at 5.0 µM (retest, dose inferred, filed as 0.5)
[8] = at 50.0 µM (retest, dose inferred, filed as 5.0)

| Compound | growth inhibition [1, 7] | growth inhibition [1, 8] | growth inhibition ([1]; at 50.0 µM) | growth inhibition [2, 7] | growth inhibition [2, 8] | growth inhibition ([2]; at 50.0 µM) | growth inhibition [3, 7] | growth inhibition [3, 8] | growth inhibition ([3]; at 50.0 µM) | growth inhibition [4, 7] | growth inhibition [4, 8] | growth inhibition ([4]; at 50.0 µM) | growth inhibition [5, 7] | growth inhibition [5, 8] | growth inhibition ([5]; at 50.0 µM) | growth inhibition [6, 7] | growth inhibition [6, 8] | growth inhibition ([6]; at 50.0 µM) |
| --- | --- | --- | --- | --- | --- | --- | --- | --- | --- | --- | --- | --- | --- | --- | --- | --- | --- | --- |
| C[C@@H]1CCC2[C@@H](C)[C@H](O[C@H]3O[C@@H]4O[C@@]5(C)CCC6[C@H](C)CCC([C@H]3C)[C@]64OO5)O[C@@H]3O[C@@]4(C)CCC1[C@@]23OO4 (some centres not stated) | 92% (active) | 93% (active) | 90.2% (active) | 95% (active) | 94% (active) | 91.6% (active) | 94% (active) | 95% (active) | 92% (active) | 79% (active) | 93% (active) | 89.7% (active) | 92% (active) | 94% (active) | 91.2% (active) | 93% (active) | 93% (active) | 90.8% (active) |
| CC[C@H](C)c1occ2c(O)c(C(=O)O)c(=O)cc-2c1C | 56% | 98% (active) | 24.5% | 71% (active) | 99% (active) | -2.7% | 99% (active) | 99% (active) | 12.2% | 31% | 99% (active) | 3.2% | 74% (active) | 99% (active) | 12.2% | 88% (active) | 98% (active) | 81.2% (active) |
| N=P(c1ccccc1)(c1ccccc1)c1ccccc1 (tested in a mixture with another compound) | 10% | 32% | 62.2% | 6% | 25% | 17.3% | 14% | 32% | 44.1% | -3% | 10% | 25.4% | -1% | 29% | 19.1% | 6% | 27% | 59.9% |
| C(CCC[Te][Te]CCCCCCOC1CCCCO1)CCOC1CCCCO1 (configuration not stated) | 6% | 39% | 84.5% (active) | 3% | 17% | 48.5% | 7% | 19% | 67.7% | 3% | 29% | 62.4% | 0% | 30% | 68.7% | 2% | 30% | 90% (active) |
| CCC[CH2][Sn]([Cl])([Cl])[CH2]CCC | 96% (active) | 98% (active) | 99.5% (active) | 98% (active) | 98% (active) | 99.3% (active) | 96% (active) | 96% (active) | 99.2% (active) | 98% (active) | 98% (active) | 98.7% (active) | 98% (active) | 98% (active) | 99.5% (active) | 98% (active) | 97% (active) | 98.8% (active) |
| COP(=S)(OC)N(C)C(=O)Oc1cccc2ccccc12 | 0% | 27% | 48.5% | -21% | 15% | 39.2% | -20% | 57% | 60% | 0% | 10% | 55.5% | 9% | 40% | 61.4% | -14% | 77% (active) | 80.8% (active) |
| CN(C)C(=O)Oc1c(Cl)cc(Cl)c(Cl)c1Cl | 4% | 16% | 13.9% | 1% | 9% | -10.9% | 6% | 12% | 22% | 5% | 7% | 36.1% | 2% | 8% | -36% | 19% | 28% | 37.5% |
| CC#C[P+](c1ccccc1)(c1ccccc1)c1ccccc1 | 98% (active) | 98% (active) | 91.2% (active) | 87% (active) | 87% (active) | 92.9% (active) | 90% (active) | 90% (active) | 92.8% (active) | 91% (active) | 91% (active) | 90.8% (active) | 86% (active) | 86% (active) | 90.2% (active) | 95% (active) | 95% (active) | 88.8% (active) |
| O=C1C=C(Cl)C(=O)C=C1Cl | 17% | 99% (active) | 99.2% (active) | 13% | 100% (active) | 99.5% (active) | 10% | 99% (active) | 99.5% (active) | 5% | 91% (active) | 86.7% (active) | 5% | 99% (active) | 99.3% (active) | 11% | 99% (active) | 99.3% (active) |
